Screens from PubChem.
Sampled rows, rich in hits. Any-hit rate of the full collection: about 19%.
HT1080NT lethal = kills 2HG-producing HT-1080-NT fibrosarcoma cells | hit rate 1.6% among 360,000 | HT-1080-NT fibrosarcoma viability, CellTiter-Glo ATP luminescence, 48 h | Potency, µM (top dose mostly 46.1 µM), actives largely listed as cytotoxic;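 also: NT is the 2HG producing partner of a matched IDH1 knockdown line; nearly all actives have a fitted effect of over 55% in size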
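Compounds were tested in concentration-response format on HT-1080-NT cells for 48 hours at 37 degrees C. Cell viability came from CellTiter-Glo luminescence; curves were classified by r2, response magnitude and activity.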
TDP1 cell noCPT = qHTS for Inhibitors of human tyrosyl-DNA phosphodiesterase 1 (TDP1): qHTS in cells in absence of CPT; DT40 Tdp1-/- hTDP1 cells, no CPT, ATP luminescence, 48 h; Potency, µM (series often up to 46.2 µM), most hits filed as inhibitors; hit rate 15% among 420,000; also: nearly all actives have a fitted effect of over 55% in size
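Readout: luminescence from CellTiter-Glo after 30 min in the dark at RT. Cells: DT40 Tdp1-/- with stable hTDP1, 400/well. Exposure: compounds alone, ≥48 hr, 37 °C.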
IL-1B inflam inh = inflammasome signaling inhibition, IL-1 beta readout | activity change, % at 57.5 µM | THP-1 LPS/ATP IL-1B secretion, AlphaLISA, 16 h; active compounds read low | hit rate 4.7% among 360,000; in the data active = activity change below about -50%; inconclusive = mostly about -30% to -49%
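Secreted IL-1B measured by AlphaLISA bead assay after 16 h compound exposure of THP-1 cells; compounds (final up to 57.5 uM) added 1 h before LPS (250 ng/mL) and ATP (1.25 mM) stimulation; lower signal means less secretion.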
uPA generation = cell surface uPA generation inhibition; hit rate 0.31% among 330,000; Potency, µM (doses to about 38.3 µM), actives largely listed as inhibitors; cell surface uPA generation assay, qHTS; active = well fitted inhibition curve with a large enough effect; inconclusive = small, poorly fitted or top-dose-only effect; inactive = no such curve, though single readings can be large or run the other way; tested in mouse RAW 264.7 cells; also: nearly all actives have a fitted effect of over 55% in size
HT1080 IDH1KD tx = kills HT-1080 cells with IDH1 knockdown; HT-1080 IDH1 knockdown viability, ATP luminescence, 48 h; Potency, µM (top dose mostly 46.1 µM), hits mostly cytotoxic; hit rate 2% among 360,000; AID 686971
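In this qHTS, HT-1080 cells depleted of IDH1 are exposed for 48 h at 37 °C to compound titrations. Toxicity is scored from CellTiter-Glo luminescence, with DMSO as full viability and medium alone as none.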
DT40 TDP1 CPT = growth inhibition of DT40 Tdp1-/-;hTDP1 cells with camptothecin (screen for TDP1 inhibitors); chicken DT40 Tdp1-/-;hTDP1 cells + 20 nM CPT, ATP luminescence, 48 h; Potency, µM (highest dose often 46.2 µM), most hits filed as inhibitors; hit rate 12% among 420,000; also: nearly all actives have a fitted effect of over 55% in size
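Chicken DT40 Tdp1-/- cells stably complemented with human TDP1 were seeded at 400 cells/well in medium containing 20 nM camptothecin, exposed to pin-transferred compounds, and grown at 37 °C for at least 48 hr. Viability was read as ATP luminescence.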
Hits are given with their value; 0 = inactive; ? = inconclusive; - = not tested or not shown; [ ] = remark or other dose. Unless noted, calls follow the shape of the dose curve; as a rule, active = well fitted curve in the direction sought with a large enough effect; inconclusive = small, poorly fitted or top-dose-only effect, or another doubt; inactive = no such curve, though single readings can be large; an effect the other way counts as inactive or inconclusive.

SMILES	HT1080NT lethal	TDP1 cell noCPT	IL-1B inflam inh	uPA generation	HT1080 IDH1KD tx	DT40 TDP1 CPT
CC(=O)c1c(C)nn(CC(O)Cn2c3c(c4cc(C)ccc42)CCCC3=O)c1C (configuration not stated)	0	?	-62	0	0	?
Clc1cccc(Cc2c(-c3cccc(Br)c3)nc3ccc(Br)cn23)c1	0	?	0	-	0	?
O=C(Nc1cccc(Cl)c1)Nc1nccs1	0	16µM	0	0	0	?
Cc1nn(C)c(C)c1CNC(=O)c1cc2n(n1)C(C(F)(F)F)CC(c1cccs1)N2 (configuration not stated)	0	5.8µM	0	0	0	10µM
Cc1nn(-c2ccccc2)c(C)c1/C=N/NC(=O)CSc1nc2ccccc2c(=O)n1-c1ccc(Br)cc1	20.6µM	?	0	0	13µM	?
COc1ccc(NC(=O)c2ccc(Cn3cc(Cl)cn3)cc2)cc1	0	?	0	0	0	0
O=C1CN(C(=O)c2ccc(S(=O)(=O)N3CCCC3)cc2)C(c2ccc(F)cc2)c2cc(Br)ccc2N1 (configuration not stated)	-	18µM	-	-	-	?
CS(=O)(=O)N1CCN(c2ccc([N+](=O)[O-])c(NCc3ccc(Cl)cc3)c2)CC1	?	18.4µM	0	0	?	25.9µM
O=C1C=CC(=O)N1N(c1ccccc1)c1ccccc1	0	21µM	?	0	?	10µM
O=C(COc1cccc2c1CCNC2=O)Nc1cccc(C(F)(F)F)c1	0	16.4µM	0	0	0	8.2µM
CC(=O)NCCNc1nc(NC(C)C)nc2ccsc12	?	0	0	-	0	0
CCC(c1nc2ccccc2[nH]1)n1c(=O)c(-c2ccco2)nc2ccccc21 (configuration not stated)	0	18µM	-66	-	0	21µM
O=C(NN1C(=O)c2ccccc2NC1c1ccc([N+](=O)[O-])o1)c1ccc([N+](=O)[O-])cc1 (configuration not stated)	?	8.2µM	-103.8	0	?	18.4µM
[N-]=[N+]=NC[C@H](Cc1ccccc1)N1CC[C@@H](OCc2ccccc2)CCC1=O	0	?	0	0	0	?
COc1ccc(CCN(C(=O)C(F)(F)F)C(C(=O)NC2CCCC2)c2cccs2)cc1 (configuration not stated)	8.91µM	6.51µM	0	0	?	6.51µM
CCOC(=O)c1cccc(NC(=S)NC(=O)c2cccnc2)c1	0	0	0	0	0	0
COc1cc(/C=C\C(=O)NCc2ccc3c(c2)cc(C)n3C)cc(OC)c1OC	0	25.9µM	0	0	0	0
CC(CCN1C(Nc2ccccc2)=NC[C@@H]1C)c1ccccc1 (some centres not stated)	0	11.6µM	0	0	0	23.1µM
CCOc1ccc(CCNC(=O)c2ccc3c(c2)N(Cc2ccc(F)cc2)CCS3)cc1	-	15µM	-	-	-	?
COc1cc(C(C)=O)ccc1OC(=O)N1CCOCC1	0	0	0	-	0	0
COc1ccc(OC)c(-c2cc(C(=O)Nc3c(C)nn(Cc4ccccc4Cl)c3C)no2)c1	0	23µM	0	-	0	15µM
COC(=O)C1=CN(c2ccc(OC)cc2OC)C(N)=C(C#N)C1c1cccc([N+](=O)[O-])c1 (configuration not stated)	?	0.33µM	0	-	?	0.37µM
COC(=O)C1OCOC2C(C(=O)OC)OCOC12 (configuration not stated)	0	0	0	0	0	0
CN(Cc1ccccc1)C(=O)c1ccc(NC(=O)Cc2ccc(NC(=O)C3CCN(S(=O)(=O)c4cccc([N+](=O)[O-])c4)CC3)cc2)cc1	0	?	0	0	0	13µM
CCCCn1cnc2cc(C)c(C)cc21	0	?	0	0	0	0
SMILES	HT1080NT lethal	TDP1 cell noCPT	IL-1B inflam inh	uPA generation	HT1080 IDH1KD tx	DT40 TDP1 CPT
Cc1ccc2c(c1)c(C)c(C)n2CC(O)Cn1nc(C)c(Br)c1C (configuration not stated)	16µM	?	?	0	?	0
COc1ccc(CC(=O)N(CC2CCCO2)c2nc3ccccc3s2)cc1 (configuration not stated)	0	13µM	0	0	0	?
COc1ccc(OC)c(CNC(=O)c2cc3cc4ccc(OC)cc4nc3o2)c1	-	0	-	-	-	0
COc1ccc(NC(=O)CCCS(=O)(=O)c2nc(-c3ccccc3OC)cc(C(F)(F)F)n2)c(OC)c1	-	0	-	-	-	0
CCOc1ccccc1NC(=O)CN(C)S(=O)(=O)c1ccc2nc(C)sc2c1	-	0	-	-	-	0
COC(=O)[C@]12CCCCC=C1N(Cc1ccc(Cl)cc1Cl)C(=O)[C@H](CC(=O)NCc1ccc(C)o1)C2	?	16µM	0	-	?	?
COc1cc(NC(=O)CSCC(=O)N(C)C2CCCCC2)cc(OC)c1	0	0	0	0	0	0
Cc1ccc(S(=O)(=O)Nc2ccc(C(=O)N3CCCC3)cc2)c(C)c1NS(C)(=O)=O	0	0	0	0	0	0
Cc1ccc(C)c(CN2CCc3nnc(CNC(=O)c4cc(C)oc4C)n3CC2)c1	-	0	-	-	-	?
C/C(=N\Nc1ccccn1)c1ccc2c(c1)OCO2	0	?	0	0	0	18µM
COc1cc(OC)cc(C(=O)N2CCN(C(=O)c3ccc(-c4ccccc4)cc3)CC2)c1	0	?	-68	0	0	0
CCn1c(SCC(=O)c2ccccc2)nnc1-c1cc2cc(Br)ccc2o1	0	9.2µM	0	0	0[9.24 µM]	?
Cc1ccc(-c2noc(CN(C(=O)C(c3ccccc3)c3ccccc3)C(C)C)n2)cc1	0	14.6µM	?	0	0	18.4µM
COC(=O)C1=CN(c2ccc(F)cc2)C(N)=C(C#N)C1c1cccc(F)c1 (configuration not stated)	?	12µM	0	-	23µM	7.3µM
O=[N+]([O-])c1ccc2c(c1)C(N1CCN(CCO)CC1)Cc1ccc(F)cc1S2 (configuration not stated)	16µM	?	0	-	16µM	?
O=C1CC[C@@H]2C[C@@]3(C[C@@H]4CCN1[C@H]24)Nc1cc([N+](=O)[O-])ccc1NC3=NCc1ccccc1	0	?	0	0	0	?
COc1ccc(C2N(C(=O)N(C)C)CCN2S(=O)(=O)c2ccc(OC)cc2)cc1 (configuration not stated)	0	?	0	0	0	0
CCOC(=O)c1ccc(NC(=O)Cn2c(=O)cc(C)c3c(C)nn(-c4ccc(CC)cc4)c32)cc1	-	0	-	-	-	?
COc1ccc(-c2cc(C(F)(F)F)nc(S(=O)(=O)CCCC(=O)Nc3cc(C)on3)n2)cc1OC	16µM	1.2µM	-110	0	21µM	0.73µM
O=C(CSc1oc(-c2ccccc2)nc1S(=O)(=O)c1ccccc1)c1ccccc1	-	15µM	-	-	-	12µM
Oc1c(Br)cc(/C=N/Nc2ccc(Cl)nn2)cc1Br	0	?	0	0	0	0
